# Assay outcomes (PubChem BioAssay)
# This is a sample that favours compounds with a hit; in the whole collection about 12% have one here.
# DAT uptake mod = changed hDAT dopamine uptake under cocaine IC80, either direction, primary screen, cocaine antagonist project, cell-based, LLC-PK1 hDAT, [14C]-dopamine uptake, MLSMR; LLC-PK1 hDAT cells, [14C]-dopamine uptake with cocaine IC80; actives deviate in either direction; Sodium-dependent dopamine transporter (Homo sapiens), Q01959; B-score at 10 µM; 110,000 compounds, 1.3% hits; AID 449768, 2010;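 active means Z score or B-score, a plate-position-corrected score, falls beyond the plate's 99.7% confidence bounds, in either direction; inactive means both scores lie inside the 99.7% bounds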;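 further: scored against the spread of the other compound wells on the same plate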
# Target sequence (Q01959 whole entry, looked up): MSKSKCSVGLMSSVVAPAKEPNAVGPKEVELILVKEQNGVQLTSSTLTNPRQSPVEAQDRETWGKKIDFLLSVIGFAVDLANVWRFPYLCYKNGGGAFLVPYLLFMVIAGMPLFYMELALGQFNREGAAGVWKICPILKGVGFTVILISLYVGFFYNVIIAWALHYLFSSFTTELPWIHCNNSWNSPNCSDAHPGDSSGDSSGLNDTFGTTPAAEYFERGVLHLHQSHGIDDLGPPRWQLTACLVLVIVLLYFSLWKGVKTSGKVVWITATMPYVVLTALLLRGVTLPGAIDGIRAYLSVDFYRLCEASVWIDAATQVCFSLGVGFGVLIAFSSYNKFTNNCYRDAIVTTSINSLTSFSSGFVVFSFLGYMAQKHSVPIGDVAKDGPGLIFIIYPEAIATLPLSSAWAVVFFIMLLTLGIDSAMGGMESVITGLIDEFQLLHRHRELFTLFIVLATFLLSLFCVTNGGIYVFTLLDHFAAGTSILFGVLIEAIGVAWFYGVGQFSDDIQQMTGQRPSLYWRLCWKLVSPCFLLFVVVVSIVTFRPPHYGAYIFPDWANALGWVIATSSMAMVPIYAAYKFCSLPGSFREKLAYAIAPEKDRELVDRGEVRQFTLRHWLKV
# D1 mod = D1 CRE-luciferase signal change, two-sided – cell-based, HEK293 D1, dopamine EC30, D1 allosteric modulator project, primary screen; 58,000 compounds, 5.9% hits; dopamine EC30 potentiation; actives deviate in either direction; AID 641, 2007; B-score at 10 µM;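 active means luminescence count or its row- and column-corrected plate score outside the 99.7% band of the plate's sample wells, on either side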
# PostGolgi yeast = phenotypic screen on post-Golgi transport, primary screen; post-Golgi transport phenotypic cell assay; inhibition, % at 10 µM; 98,000 compounds, 0.9% hits; AID 739, 2007;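 further: yeast cells grown in 1536-well plates; yeast grown about 18 h at 30C before absorbance read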
# Cav3 T inh = Cav3.2 calcium influx blockers – cell-based, Fluo-4 calcium fluorescence, FDSS, MLSMR library, primary screen; Cav3.2-expressing cells; stronger effect = lower value; B-score at 10 µM; Voltage-dependent T-type calcium channel subunit alpha-1H (Homo sapiens), O95180; 100,000 compounds, 4% hits; AID 449739, 2010;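 active means single-dose well whose peak fluorescence ratio is a statistical outlier from its plate by either plate-standardised score or position-corrected B-score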
# PLAP act = PLAP enzyme activators, biochemical, luminescence, HTS. AID 696, 2007. purified PLAP enzyme, luminescent substrate read-out; stronger effect = higher value. Alkaline phosphatase, placental type (Homo sapiens), P05187. 96,000 compounds, 1.2% hits. activation fold at 20 µM; in the data active means activation fold above about 2
# PostGolgi ctrl = growth inhibition of yeast control strain, primary screen, counter-screen for post-Golgi transport modulator project; efflux-deficient yeast background strain, growth absorbance A615, 16 h; inhibition, % at 10 µM; AID 738, 2007; 98,000 compounds, 5% hits
# * hit, by the source's call; . = no result given; ! = not confirmed by another sample. Unless noted, no stated cut-off is given here; in the data, active means inhibition above about 30%; inactive means the rest.
SMILES,DAT uptake mod,D1 mod,PostGolgi yeast,Cav3 T inh,PLAP act,PostGolgi ctrl
C=CCO/N=C(/C)c1c(O)c(CC)c(-c2ccccc2)n(-c2ccccc2)c1=O,2.9*,.,.,-7.3*,.,.
COc1ccc2c(c1)c(C(C)=O)c(C)n2-c1ccccc1,0.22,.,0,-1.2,1,22
Cc1ccc(-n2nnnc2-c2cnoc2-c2cccc(F)c2)cc1,0.49,.,.,-1.5,.,.
C=CCn1c(C)cc(C(=O)CSc2nnc(NC(C)C)s2)c1C,0.64,.,-8,0.98,1,12
Cc1cc(O)c(/C=N/Nc2cccc(Cl)c2)c(=O)o1,-0.23,.,15,-0.13,1.1,7
CCOC(=O)C1=C(c2ccccc2)N(C)C(=O)NC1c1ccc(O)c(OC)c1 (stereo not drawn),0.18,-0.016,18,0.33,1.1,31*
COCCN(Cc1cc2cccc(C)c2n2nnnc12)C(=O)C(F)(F)F,-0.15,1.5,5,-0.98,1,6
Cc1ccccc1NC(=S)NN1CCN(C)CC1,-1.3,.,-2,-0.038,1.1,6
Cc1cccc(C)c1OCCCCc1c(C)n[nH]c1C,0.91,-0.55,-3,-3.9,1.2,20
Cc1cc(C)c(C)c(S(=O)(=O)N2CCC(C(=O)OCC(=O)N3c4ccccc4NC(=O)C3(C)C)CC2)c1C,-0.051,.,3,-1.9,1.7,11
COc1ccc(-c2nc(N)n[nH]2)cc1OC,-0.31,2,10,-0.35,1.2,-4
Cc1cc(C)n(-c2nc3ccccc3nc2N2CCCCCC2)n1,0.089,1.1,5,-2.1,1.6,39*
CCN1CCN(C(=S)c2ccc(OCC(=O)N3CCOCC3)cc2)CC1,-0.34,.,-10,0.028,0.9,2
NNC(=O)COc1cccc2cccnc12,-1.2,.,.,0.07,.,.
O=C(CCN1CCCCC1)c1ccc2c(c1)OCCO2,4.8*,-0.76,-8,0.26,0.9,4
COCCNC(=O)c1ccc2c(=O)n(CCOC)c(=O)[nH]c2c1,-9*,.,-2,-0.021,1,-4
CC(C)Nc1ncnc2c1cnn2-c1ccccc1,1.4,-4.4*,4,0.14,.,3
COc1ccccc1CC(=O)N1CCN(c2cccc(C(F)(F)F)c2)CC1,0.025,-0.46,9,-4.8*,1.1,7
CCOC(=O)C1=C(C)NC(C)=C(C(=O)OCC)C1c1ccccc1/C=C/C(=O)OC(C)(C)C,0.46,.,.,-4*,.,.
O=C(NCCN1CCOCC1)N1c2ccccc2Sc2ccccc21,-2.3,.,0,-0.17,1.1,7
Cc1ccc(NC(=O)C2CCCN2C(=O)Oc2ccccc2)cc1 (stereo not drawn),-0.021,0.44,3,.,0.9,10
O=C(CCCCCCN1C(=O)c2ccccc2C1=O)N1CCC(c2ccccc2)C1 (stereo not drawn),3.4*,.,.,-4.3*,.,.
CN(C)C(CNS(=O)(=O)c1ccc(Br)cc1)c1cccnc1 (stereo not drawn),-8.9*,.,3,-0.98,.,5
C/C(CC1CC(COCCC(C)C)OC1=O)=N\NC(N)=S (stereo not drawn),0.09,.,-6,0.43,1,14
CCC(CC)c1nnc(NC(=O)C2COc3ccccc3O2)s1 (stereo not drawn),-0.032,.,-11,-3.9*,1.1,20
Cn1c(=O)n(CCc2ccccc2)c(=O)c2c1ncn2Cc1ccccc1,0.098,.,-5,0.055,1,38*
O=C(N[C@@H](Cc1ccccc1)C(=O)O)c1ccncc1,-0.29,.,.,0.35,.,.
FC(F)(F)c1cc(C(F)(F)F)c2ccc(N3CCN(c4ncccn4)CC3)nc2n1,1.8,.,3,0.037,0.9,1
Fc1ccc([C@@H]2CCNC[C@H]2COc2ccc3c(c2)OCO3)cc1,-3.7*!,.,.,.,.,.
